Assay outcomes as filed in PubChem BioAssay.
A selection: hits, their analogues and other compounds. The true share with any hit is near 1.2%.
RN4220 kill: kills Staphylococcus aureus RN4220 | S. aureus RN4220 growth, OD600, 16 h | inhibition, % (no concentration beside the values) | actives 0.33% (n = 330,000); in the data active means inhibition above about 85%
PrP 5UTR inh: inhibition of PrP 5' UTR reporter expression; AID 488862; cell-based PrP 5' UTR mRNA reporter, plate reader; actives 0.35% (n = 340,000); inhibition, % (concentration not given with the values); in the data active means inhibition above about 52%
ugtP null kill: growth inhibition of S. aureus ugtP deletion strain. S. aureus RN4220 ugtP deletion, OD600 growth, 16 h. actives 0.54% (n = 330,000). AID 1259309. growth inhibition, % (test concentration not listed); in the data active means growth inhibition above about 68%
PfHsp40 rescue: restores yeast growth despite PfHsp40 toxicity; S. cerevisiae expressing PfHsp40, growth rescue, ATP luminescence; growth rescue, % at 12.5 µM; AID 504582; actives 0.68% (n = 340,000); in the data active means growth rescue above about 28%, passing the limit was not always enough;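 further: yeast W303a lacking pdr1 and pdr3 grown in galactose medium; growth measured after three days at 30 °C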
TcdB GH inh: inhibitors of Clostridioides difficile toxin B glycohydrolase. TcdB glycohydrolase enzymatic assay, plate reader. AID 652162. inhibition, % at 9.99 µM. P18177. actives 0.24% (n = 350,000); in the data active means inhibition above about 10%
A number is an active result; n = inactive; x = not tested or not shown.

SMILES	RN4220 kill	PrP 5UTR inh	ugtP null kill	PfHsp40 rescue	TcdB GH inh
Cc1cccc2c1NC(=O)/C2=C\C(=O)c1cccs1	97	n	98	n	x
O=C(Nc1cc(Cl)cc(Cl)c1)Nc1cnccn1	100	n	100	n	n
Cc1ccccc1S(=O)(=O)N1C(c2ccc(Cl)cc2)CC=C(C(=O)O)C1c1ccc(F)cc1 (stereo not drawn)	n	x	n	x	x
CCOC(=O)C1(CCOC)CCCCC1=O (stereo not drawn)	x	x	x	x	n
CCOc1cccc(C(=O)NC(=S)Nc2ccc(N3CCN(CC)CC3)cc2)c1	n	n	94	n	n
CCCCN(C(=O)c1cccc(S(=O)(=O)N2CCOCC2)c1)c1c(N)n(CCC)c(=O)[nH]c1=O	n	n	n	n	n
C[C@]12C(=O)N(c3ccc(F)cc3)C(=O)N1[C@H]1c3ccccc3OC[C@@H]1[C@H]2c1ccccc1	n	n	n	94	n
CC(C)NC(=O)N(C)C[C@H]1Oc2ccc(NS(C)(=O)=O)cc2CC(=O)N([C@H](C)CO)C[C@@H]1C	x	x	x	x	n
CCCNC(=O)C[C@H]1CC[C@@H]2[C@H](COC[C@@H](O)CN2C(=O)c2cccnc2)O1	x	x	x	x	n
NS(=O)(=O)c1cccc(NC(=O)c2ccc(NS(=O)(=O)c3cccc([N+](=O)[O-])c3)cc2)c1	n	n	n	n	12
CCn1c(CNc2ccc(Cl)cc2)nnc1SCc1ccc(Cl)cc1	n	n	n	166	x
CCN1/C(=C/c2ccc3cc(C)ccc3[n+]2C)Sc2ccc3sccc3c21	99.4	n	100.3	153.0	n
CCOc1ccc(/C=C2\SC(=S)N(CCCC(=O)NCCCN3CCOCC3)C2=O)cc1	n	81	n	n	n
COc1ccc(NC(=O)c2cc(-c3cc(C)cc(C)c3O)n[nH]2)cc1Cl	n	n	89.5	n	x
Cc1ccc2c(c1)S/C(=C/c1ccc[n+](C)c1)N2CCO	n	n	n	n	n
CCCNC(=O)NS(=O)(=O)c1ccc(Cl)cc1	n	n	n	n	n
CCC(=O)Nc1nc2ccccc2n1CCN1CCOCC1	n	n	n	n	x
O=C1c2cc(Cl)ccc2-c2c(O)cc(Cl)cc21	100	n	100	n	n
COc1ccccc1-c1cnc2c(c1)C(=O)N([C@@H](C)CO)C[C@@H](C)[C@@H](CN(C)Cc1cncnc1)O2	x	x	x	x	n
Cc1noc(C)c1NC(=O)Nc1cccc2c1O[C@@H](CN(C)C(=O)Nc1cccc3ccccc13)[C@H](C)CN([C@@H](C)CO)C2=O	x	x	x	x	n
CCCOc1cccc(C(=O)NC(=S)Nc2ccc(N3CCN(C)CC3)cc2)c1	n	n	95	n	n
CCCNC(=O)c1nnsc1S(=O)(=O)c1ccc(Cl)cc1	n	n	n	120	n
Cc1ccc(C(=O)NN=Cc2c(C)nn(-c3ccccc3)c2Cl)cn1	n	x	n	x	x
CO[C@H]1CC[C@H]2CCN(C)C(=O)CCCN(C)C(=O)c3cccc(C#N)c3OC[C@@H]1O2	x	x	x	x	n
CC(=O)Nc1ccc2c(c1)C(=O)N(C)[C@@H]1CC[C@H](CC(=O)Nc3cn(C)nc3C)O[C@H]1CO2	x	x	x	x	n
SMILES	RN4220 kill	PrP 5UTR inh	ugtP null kill	PfHsp40 rescue	TcdB GH inh
COc1ccc(-c2cnc3c(c2)C(=O)N([C@H](C)CO)C[C@H](C)[C@@H](CN(C)C(=O)C2CCCCC2)O3)cc1	x	x	x	x	n
O=C(NCc1ccc(OC(F)(F)F)cc1)c1cc(-c2ccccc2)nn1CC1CC(c2cccnc2)=NO1 (stereo not drawn)	n	n	n	65	x
O=c1c(=Cc2cc([N+](=O)[O-])cc([N+](=O)[O-])c2O)sc2nc3ccccc3n12	n	x	n	x	x
N/C(Cc1ccc(Cl)cc1Cl)=N\OC(=O)c1ccccc1F	n	n	n	156	n
Cc1ccc(S(=O)(=O)Nc2ccc3c(c2)C(=O)N([C@@H](C)CO)C[C@H](C)[C@H](CN(C)S(=O)(=O)c2ccccc2)OCCCC[C@@H](C)O3)cc1	x	x	x	x	n
CCC(=O)Nc1ccc2c(c1)OC[C@@H](C)N(C(=O)NC(C)C)C[C@H](C)[C@H](OC)CN(C)C2=O	x	x	x	x	14.5
CCN1/C(=C/c2ccc3ccccc3[n+]2CC)C=Cc2ccccc21	x	n	x	166	x
O=[N+]([O-])c1cc(Cl)cc(C=Nn2cnnc2)c1O	n	x	n	x	x
O=C1C(=O)c2c(C(=O)c3ccccc3)coc2-c2ccccc21	94	n	86	n	n
C[C@H]1CN([C@@H](C)CO)C(=O)Cc2cc(NS(=O)(=O)c3cccs3)ccc2O[C@@H]1CN(C)S(=O)(=O)c1ccc(Cl)cc1	x	x	x	x	n
COCCNC(=O)C[C@H]1CC[C@H](NS(=O)(=O)c2ccc(C)cc2)[C@H](CO)O1	x	x	x	x	n
